Data: PubChem BioAssay AID504527 (The Scripps Research Institute Molecular Screening Center, 2011)
The source made the active and inactive calls.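 The calls were made as follows: active = two or more serine hydrolases at least half inhibited, plus every target band half blocked in a general-probe test; inactive = under two enzymes half blocked, or any target band not.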

Assay: broad serine hydrolase inhibition in proteome, late-stage follow-up, selectivity assay for PAFAH2 inhibitor project, fluorescence, gel-based ABPP, powder samples (AID 504527)
Settings: BW5147 murine T-cell proteome, FP-Rh fluorescence, competitor FP-biotin, probe test compound; non-competed targets by FP-biotin, at 20 µM, stronger effect = lower value

Row | SMILES | count of non-competed proteins | outcome
1 | C#CCOCCOCCOCCN(Cc1ccccc1)C(=O)n1nccn1 | 0 | active
2 | C#CCOCCOCCOCCN(Cc1ccccc1)C(=O)n1nc2cccnc2n1 | 3 | inactive
3 | C#CCOCCOCCOCCN(Cc1ccccc1)C(=O)n1ncc(-c2ccccc2)n1 | 0 | active
